# In PubChem BioAssay (NCI):
# This is part of a sample that, as a whole, favours compounds with a hit. Of some 79,000 tested, about 15% had one in any assay. Values without a mark were called inactive. Calls of active or inactive are those of the source. Rule as the data show it: active = growth inhibition above about 70%; inactive = the rest.
# Assays:
# [1] = NCI Yeast Anticancer Drug Screen. Data for the rad52 strain (AID 147);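 also: 0% = growth of vehicle-treated control cultures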; details: S. cerevisiae rad52 mutant growth inhibition, active compounds read high
# Outline: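 Genetically altered yeast (DNA damage repair defect) treated with compound; inhibition calculated relative to vehicle.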
# [2] = NCI Yeast Anticancer Drug Screen. Data for the wt1 strain (AID 149);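 also: 0% = growth of vehicle-treated wt1 cultures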; details: S. cerevisiae wt1 strain (SPY 50644) growth inhibition, active compounds read high
# Outline: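 Readout: yeast growth inhibition, normalised to vehicle controls, in the wt1 strain exposed to test compounds.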
# [3] = NCI Yeast Anticancer Drug Screen. Data for the rad50EPP+ strain (AID 151);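 also: 0% = growth of vehicle-treated control cultures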; details: S. cerevisiae rad50 mutant strain, active compounds read high
# Outline: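 Strain rad50EPP+; compound exposure; % growth inhibition vs vehicle.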
# [4] = NCI Yeast Anticancer Drug Screen. Data for the mgt1 strain (AID 153); details: S. cerevisiae mgt1 mutant growth inhibition, active compounds read high
# Outline: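 Read-out: yeast growth inhibition vs vehicle control. Strain mgt1, drawn from a panel altered in DNA damage repair or cell cycle control.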
# [5] = NCI Yeast Anticancer Drug Screen. Data for the rad50 strain (AID 155);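 also: 0% = growth of vehicle-only cultures of the same strain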; details: S. cerevisiae rad50 strain growth inhibition, active compounds read high
# Outline: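 Compounds were tested on a yeast strain with an engineered DNA damage repair alteration; the reported value is growth inhibition normalised to vehicle treatment.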
# [6] = NCI Yeast Anticancer Drug Screen. Data for the mec2-1 strain (AID 157); details: S. cerevisiae mec2-1 strain, active compounds read high
# Outline: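 Cells of the genetically defined mec2-1 yeast strain are incubated with test compound. Inhibition of growth is calculated against vehicle-treated controls.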
# [7] = NCI Yeast Anticancer Drug Screen. Data for the rad14 strain (AID 159);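 also: 0% = growth of vehicle-treated control cultures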; details: S. cerevisiae rad14 strain growth inhibition, active compounds read high
# Outline: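 Compound-treated yeast with a defined DNA-repair lesion; growth inhibition normalised to vehicle-treated cultures.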
# [8] = NCI Yeast Anticancer Drug Screen. Data for the sgs1 mgt1 strain (AID 161);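 also: 0% = growth of cultures given vehicle only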; details: S. cerevisiae sgs1 mgt1 strain, active compounds read high
# Outline: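 Read-out: growth inhibition vs vehicle controls. Cells: mutant yeast strain deficient in DNA damage repair.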
# [9] = NCI Yeast Anticancer Drug Screen. Data for the CLN2oe strain (AID 163);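 also: 0% = growth of vehicle-only control cultures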; details: S. cerevisiae CLN2oe strain, active compounds read high
# Outline: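 Strain altered in cell-cycle control, incubated with compound; growth compared to solvent-treated controls.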
# [10] = NCI Yeast Anticancer Drug Screen. Data for the cln2 rad14 strain (AID 165);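 also: 0% = growth equal to vehicle treated cultures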; details: S. cerevisiae cln2 rad14 strain, active compounds read high
# Outline: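 The screen exposed genetically defined yeast (cln2 rad14) to test compounds and scored growth inhibition relative to vehicle-treated controls.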
# [11] = NCI Yeast Anticancer Drug Screen. Data for the bub3 strain (AID 167); details: S. cerevisiae bub3 mutant strain, active compounds read high
# Outline: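 Growth of a checkpoint-deficient yeast mutant is measured after compound exposure. Values represent inhibition relative to vehicle.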
# [12] = NCI Yeast Anticancer Drug Screen. Data for the wt2 strain (AID 169);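 also: 0% = growth of vehicle-treated yeast cultures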; details: S. cerevisiae wt2 strain growth inhibition, active compounds read high
# Outline: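 Steps: yeast strain treated with compound; growth recorded; inhibition calculated relative to cultures given vehicle alone.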
# [13] = NCI Yeast Anticancer Drug Screen. Data for the mlh1 strain (AID 171);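 also: 0% = growth of vehicle-treated control cultures of the same strain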; details: S. cerevisiae mlh1 strain growth inhibition, active compounds read high
# Outline: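 Yeast screen: mutant strain plus compound, growth scored against vehicle control wells.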
# [14] = NCI Yeast Anticancer Drug Screen. Data for the sgs1 strain (AID 173);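 also: 0% = growth of vehicle-only control cultures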; details: S. cerevisiae sgs1 mutant, active compounds read high
# Outline: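 Inhibition of yeast growth served as the measure. The mutant strain was treated with each compound, and growth was normalised to cultures receiving vehicle alone.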
# [15] = NCI Yeast Anticancer Drug Screen. Data for the mlh1 rad18 strain (AID 175); details: S. cerevisiae mlh1 rad18 strain growth inhibition, active compounds read high
# Outline: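 Compound-treated yeast growth, normalised to vehicle controls. Strain bears defined DNA repair mutations.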
# [16] = at 5.0 µM (retest, dose inferred, filed as 0.5)
# [17] = at 50.0 µM (retest, dose inferred, filed as 5.0)
structure (smiles),measurement,setting,value
CC(=O)/C=C/c1cccc([N+](=O)[O-])c1,growth inhibition,[1]; at 1.2 µM,2%
same,growth inhibition,[1]; at 3.7 µM,4%
same,growth inhibition,[1]; at 11.0 µM,9%
same,growth inhibition,[1]; at 33.0 µM,29%
same,growth inhibition,[1]; at 100.0 µM,86% (active)
same,growth inhibition,[2]; at 1.2 µM,1%
same,growth inhibition,[2]; at 3.7 µM,4%
same,growth inhibition,[2]; at 11.0 µM,8%
same,growth inhibition,[2]; at 33.0 µM,16%
same,growth inhibition,[2]; at 100.0 µM,68%
same,growth inhibition,[3]; at 1.2 µM,3%
same,growth inhibition,[3]; at 3.7 µM,7%
same,growth inhibition,[3]; at 11.0 µM,29%
same,growth inhibition,[3]; at 33.0 µM,81% (active)
same,growth inhibition,[3]; at 100.0 µM,98% (active)
same,growth inhibition,[4]; at 1.2 µM,1%
same,growth inhibition,[4]; at 3.7 µM,2%
same,growth inhibition,[4]; at 11.0 µM,7%
same,growth inhibition,[4]; at 33.0 µM,48%
same,growth inhibition,[4]; at 100.0 µM,94% (active)
same,growth inhibition,[5]; at 1.2 µM,0%
same,growth inhibition,[5]; at 3.7 µM,3%
same,growth inhibition,[5]; [16],-4%
same,growth inhibition,[5]; at 11.0 µM,8%
same,growth inhibition,[5]; at 33.0 µM,20%
same,growth inhibition,[5]; [17],84% (active)
same,growth inhibition,[5]; at 50.0 µM,82% (active)
same,growth inhibition,[5]; at 100.0 µM,89% (active)
same,growth inhibition,[6]; at 1.2 µM,0%
same,growth inhibition,[6]; at 3.7 µM,2%
same,growth inhibition,[6]; [16],2%
same,growth inhibition,[6]; at 11.0 µM,3%
same,growth inhibition,[6]; at 33.0 µM,29%
same,growth inhibition,[6]; [17],56%
same,growth inhibition,[6]; at 50.0 µM,51%
same,growth inhibition,[6]; at 100.0 µM,95% (active)
same,growth inhibition,[7]; at 1.2 µM,-2%
same,growth inhibition,[7]; at 3.7 µM,0%
same,growth inhibition,[7]; at 11.0 µM,7%
same,growth inhibition,[7]; at 33.0 µM,21%
same,growth inhibition,[7]; at 100.0 µM,91% (active)
same,growth inhibition,[8]; [16],-3%
same,growth inhibition,[8]; [17],85% (active)
same,growth inhibition,[8]; at 50.0 µM,48%
same,growth inhibition,[9]; at 1.2 µM,-2%
same,growth inhibition,[9]; at 3.7 µM,-2%
same,growth inhibition,[9]; at 11.0 µM,1%
same,growth inhibition,[9]; at 33.0 µM,6%
same,growth inhibition,[9]; at 100.0 µM,44%
same,growth inhibition,[10]; [16],5%
same,growth inhibition,[10]; [17],4%
same,growth inhibition,[10]; at 50.0 µM,6.15%
same,growth inhibition,[11]; at 1.2 µM,-4%
same,growth inhibition,[11]; at 3.7 µM,-5%
same,growth inhibition,[11]; [16],31%
same,growth inhibition,[11]; at 11.0 µM,-2%
same,growth inhibition,[11]; at 33.0 µM,28%
same,growth inhibition,[11]; [17],89% (active)
same,growth inhibition,[11]; at 50.0 µM,72.4% (active)
same,growth inhibition,[11]; at 100.0 µM,91% (active)
same,growth inhibition,[12]; at 1.2 µM,1%
same,growth inhibition,[12]; at 3.7 µM,4%
same,growth inhibition,[12]; at 11.0 µM,10%
same,growth inhibition,[12]; at 33.0 µM,28%
same,growth inhibition,[12]; at 100.0 µM,88% (active)
same,growth inhibition,[13]; at 1.2 µM,2%
same,growth inhibition,[13]; at 3.7 µM,1%
same,growth inhibition,[13]; at 11.0 µM,10%
same,growth inhibition,[13]; at 33.0 µM,32%
same,growth inhibition,[13]; at 100.0 µM,95% (active)
same,growth inhibition,[14]; at 1.2 µM,1%
same,growth inhibition,[14]; at 3.7 µM,7%
same,growth inhibition,[14]; at 11.0 µM,15%
same,growth inhibition,[14]; at 33.0 µM,50%
same,growth inhibition,[14]; at 100.0 µM,95% (active)
same,growth inhibition,[15]; [16],12%
same,growth inhibition,[15]; [17],94% (active)
same,growth inhibition,[15]; at 50.0 µM,81.7% (active)
O=c1[nH]c2c([N+](=O)[O-])cccc2c2ccccc12,growth inhibition,[1]; at 1.2 µM,-1%
same,growth inhibition,[1]; at 3.7 µM,0%
same,growth inhibition,[1]; at 11.0 µM,6%
same,growth inhibition,[1]; at 33.0 µM,40%
same,growth inhibition,[1]; at 100.0 µM,89% (active)
same,growth inhibition,[2]; at 1.2 µM,-3%
same,growth inhibition,[2]; at 3.7 µM,-2%
same,growth inhibition,[2]; at 11.0 µM,-2%
same,growth inhibition,[2]; at 33.0 µM,5%
same,growth inhibition,[2]; at 100.0 µM,73% (active)
same,growth inhibition,[3]; at 1.2 µM,5%
same,growth inhibition,[3]; at 3.7 µM,12%
same,growth inhibition,[3]; at 11.0 µM,26%
same,growth inhibition,[3]; at 33.0 µM,52%
same,growth inhibition,[3]; at 100.0 µM,76% (active)
same,growth inhibition,[4]; at 1.2 µM,-4%
same,growth inhibition,[4]; at 3.7 µM,-3%
same,growth inhibition,[4]; at 11.0 µM,-3%
same,growth inhibition,[4]; at 33.0 µM,19%
same,growth inhibition,[4]; at 100.0 µM,90% (active)
same,growth inhibition,[5]; at 1.2 µM,2%
same,growth inhibition,[5]; at 3.7 µM,-42%
same,growth inhibition,[5]; [16],7%
same,growth inhibition,[5]; at 11.0 µM,33%
same,growth inhibition,[5]; at 33.0 µM,53%
same,growth inhibition,[5]; [17],80% (active)
same,growth inhibition,[5]; at 50.0 µM,96.2% (active)
same,growth inhibition,[5]; at 100.0 µM,95% (active)
same,growth inhibition,[6]; at 1.2 µM,0%
same,growth inhibition,[6]; at 3.7 µM,0%
same,growth inhibition,[6]; [16],4%
same,growth inhibition,[6]; at 11.0 µM,3%
same,growth inhibition,[6]; at 33.0 µM,17%
same,growth inhibition,[6]; [17],52%
same,growth inhibition,[6]; at 50.0 µM,96% (active)
same,growth inhibition,[6]; at 100.0 µM,89% (active)
same,growth inhibition,[7]; at 1.2 µM,2%
same,growth inhibition,[7]; at 3.7 µM,5%
same,growth inhibition,[7]; at 11.0 µM,12%
same,growth inhibition,[7]; at 33.0 µM,24%
same,growth inhibition,[7]; at 100.0 µM,86% (active)
same,growth inhibition,[8]; [16],2%
same,growth inhibition,[8]; [17],51%
same,growth inhibition,[8]; at 50.0 µM,96.8% (active)
same,growth inhibition,[9]; at 1.2 µM,-13%
same,growth inhibition,[9]; at 3.7 µM,-15%
same,growth inhibition,[9]; at 11.0 µM,-16%
same,growth inhibition,[9]; at 33.0 µM,-29%
same,growth inhibition,[9]; at 100.0 µM,12%
same,growth inhibition,[10]; [16],-13%
same,growth inhibition,[10]; [17],11%
same,growth inhibition,[10]; at 50.0 µM,93% (active)
same,growth inhibition,[11]; at 1.2 µM,-4%
same,growth inhibition,[11]; at 3.7 µM,-6%
same,growth inhibition,[11]; [16],3%
same,growth inhibition,[11]; at 11.0 µM,0%
same,growth inhibition,[11]; at 33.0 µM,28%
same,growth inhibition,[11]; [17],72% (active)
same,growth inhibition,[11]; at 50.0 µM,95% (active)
same,growth inhibition,[11]; at 100.0 µM,90% (active)
same,growth inhibition,[12]; at 1.2 µM,-2%
same,growth inhibition,[12]; at 3.7 µM,6%
same,growth inhibition,[12]; at 11.0 µM,-1%
same,growth inhibition,[12]; at 33.0 µM,12%
same,growth inhibition,[12]; at 100.0 µM,84% (active)
same,growth inhibition,[13]; at 1.2 µM,-2%
same,growth inhibition,[13]; at 3.7 µM,-2%
same,growth inhibition,[13]; at 11.0 µM,0%
same,growth inhibition,[13]; at 33.0 µM,18%
same,growth inhibition,[13]; at 100.0 µM,88% (active)
same,growth inhibition,[14]; at 1.2 µM,-2%
same,growth inhibition,[14]; at 3.7 µM,0%
same,growth inhibition,[14]; at 11.0 µM,7%
same,growth inhibition,[14]; at 33.0 µM,40%
same,growth inhibition,[14]; at 100.0 µM,90% (active)
same,growth inhibition,[15]; [16],4%
same,growth inhibition,[15]; [17],41%
same,growth inhibition,[15]; at 50.0 µM,96.2% (active)
Nc1cccc(-c2cc[cH-]c2)c1.[Fe+2].c1cc[cH-]c1,growth inhibition,[1]; at 1.2 µM,-2%
same,growth inhibition,[1]; at 3.7 µM,6%
same,growth inhibition,[1]; at 11.0 µM,15%
same,growth inhibition,[1]; at 33.0 µM,39%
same,growth inhibition,[1]; at 100.0 µM,95% (active)
same,growth inhibition,[2]; at 1.2 µM,-1%
same,growth inhibition,[2]; at 3.7 µM,-3%
same,growth inhibition,[2]; at 11.0 µM,-3%
same,growth inhibition,[2]; at 33.0 µM,2%
same,growth inhibition,[2]; at 100.0 µM,50%
same,growth inhibition,[3]; at 1.2 µM,-1%
same,growth inhibition,[3]; at 3.7 µM,9%
same,growth inhibition,[3]; at 11.0 µM,21%
same,growth inhibition,[3]; at 33.0 µM,20%
same,growth inhibition,[3]; at 100.0 µM,76% (active)
same,growth inhibition,[4]; at 1.2 µM,-4%
same,growth inhibition,[4]; at 3.7 µM,-3%
same,growth inhibition,[4]; at 11.0 µM,-2%
same,growth inhibition,[4]; at 33.0 µM,4%
same,growth inhibition,[4]; at 100.0 µM,93% (active)
same,growth inhibition,[5]; at 1.2 µM,-3%
same,growth inhibition,[5]; at 3.7 µM,3%
same,growth inhibition,[5]; [16],-14%
same,growth inhibition,[5]; at 11.0 µM,16%
same,growth inhibition,[5]; at 33.0 µM,35%
same,growth inhibition,[5]; [17],15%
same,growth inhibition,[5]; at 50.0 µM,35.5%
same,growth inhibition,[5]; at 100.0 µM,96% (active)
same,growth inhibition,[6]; at 1.2 µM,-2%
same,growth inhibition,[6]; at 3.7 µM,-3%
